Laboratory results: PubChem BioAssay (NCI)
“And” between values parts separate entries of the source, which are not always exact repeats. Identical values can stand only once. Compounds without any hit were thinned out: in the full panel of roughly 83,000, 20% have a hit.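 Single-concentration screen, 48 h exposure, 96-well plates. Endpoint: percent growth. Below 10 = active.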 Values without a mark were called inactive. The source made the active and inactive calls.

System: MDA-MB-468 breast
Experiment: NCI-60 one-dose screen, 48 h (100 = growth as untreated, 0 = no growth, -100 = all killed)
Settings: 10 µM unless noted

| Structure (SMILES) | growth |
| --- | --- |
| COc1cc(/C=C/C(=O)c2ccc(C)cc2)ccc1Oc1nc(NCCO)nc(N2CCOCC2)n1 | 27.2% |
| CCCCn1c(-c2ccc(C(=O)O/N=C(\N)c3ccc4c(c3)OCO4)cc2)nc(-c2ccccc2)c1-c1ccccc1 | 73.8% |
| CN1CCN(C2=Nc3ccccc3Oc3ccc(Cl)cc32)CC1 | 100% |
| COc1ccc2nc(-c3ccc(Cl)cc3)cc(-c3nnc(SC/C(=N\O)c4ccccc4)n3-c3ccccc3)c2c1 | 60.4% |
| O=S(=O)(NCCCNc1nccc(-c2c(-c3ccc(F)cc3)nc3sccn23)n1)c1ccc2ccccc2c1 | 51.8% |
| O=[N+]([O-])c1ccc(S(=O)Cc2ccccc2)c([N+](=O)[O-])c1 (configuration not stated) | -56% (active) and -64.1% (active) |
| NC(=O)NC1(C(=O)O)CCCC1 | 119% |
| NCCNc1nc(Nc2ccc(-c3nc4ccccc4[nH]3)cc2)c2cn[nH]c2n1 | 57.2% |
| NC(=S)N/N=C/c1ccc(Cl)s1 | 98.8% |
| NC(=S)N/N=C/c1ccc(N)cc1 | 106% |
| CC(C)C(=O)Nc1n[nH]c2cc(-c3cccc(NS(=O)(=O)C4CC4)c3)ccc12 | 21.6% |
| CCN(CC)C(=O)O/N=C(/C)c1ccccc1 | 96.5% |
| COc1ccc([C@@H]2[C@@H](O)C(=O)N2c2cc(OC)c(OC)c(OC)c2)cc1 | 2.98% (active) |
| Cc1ccc2nc(-c3ccc(C(=O)NNC(=S)Nc4ccccc4)cc3)[nH]c2c1 | 98.6% |
| O=C(CN1C(=O)S/C(=C\C(Cl)=C\c2ccccc2)C1=O)NC1CCS(=O)(=O)C1 (configuration not stated) | 8.17% (active) |
| CN(C)CCCn1c2c(c3ncccc3c1=O)C(=O)c1ccccc1-2 | 31.7% |
| CC(C)(C)c1ccc(S(=O)(=O)Oc2ccc(-c3sc4cc(OS(=O)(=O)c5ccc(C(C)(C)C)cc5)ccc4c3C(=O)c3ccc(OCCN4CCCCC4)cc3)cc2)cc1 | 90% |
| Cn1cc(-c2cc3ncnc(Nc4ccc(NC(=O)Nc5cc(C(C)(C)C)on5)cc4)c3s2)cn1 | 31.7% |
| Clc1ccc(SSc2ccc(Cl)cc2)cc1 | 95.7% and 95.5% |

| Structure (SMILES) | growth |
| --- | --- |
| CC1(C)N=C(N)N=C(N)N1c1cccc(/C=C/C=C/c2cccc([N+](=O)[O-])c2)c1 | 16.2% |
| Cn1ncc2c(Nc3ccccc3Cl)nc(Cl)nc21 | 97.1% |
| COC(CCCl)c1ccc(Cl)cc1 (configuration not stated) | 102% |
| COc1ccc2c(c1)OC(N(C(C)=O)C(C)=O)=C(C#N)C2c1ccc(F)cc1 (configuration not stated) | -36.1% (active) |
| Cn1c(=O)c2[nH]c(C(O)C(O)C(O)C(O)CO)nc2n(C)c1=O (configuration not stated) | 118% |
| CCOC(=O)C1=C(C)C(Cl)=N/C1=C\c1[nH]c(Cl)c(C)c1C(=O)OCC | 102% |
| Clc1ccccc1N=Cc1ccc2c(c1)OCO2 | 101% |
| COc1cc2c(c(OC)c1)C1c3cc(OC)ccc3NC(=O)N1CC2 (configuration not stated) | 70.1% |
| COc1cccc(-c2nn(-c3ccccc3)cc2-c2ccnc(NCCCNC(=O)c3cccc(C(F)(F)F)c3)c2)c1 | 17.3% |
| CCOC(=O)c1cc2c(n1Cc1cc(OC)c(OC)c(OC)c1)-c1oncc1CCC2 | 15.7% |
| O=C(NC1CCN(Cc2ccccc2)CC1)c1cc(-c2ccncc2)nc2ccc(Cl)cc12 | 12.8% |
| COc1ccc(/C(=C\c2cc(OC)c(OC)c(OC)c2)C(=O)N2CCN(c3ccccc3)CC2)cc1O | 96.8% |
| CCOC(=O)N[C@H]1CCc2cc(OC)c(OC)c(OC)c2-c2ccc(SC)c(=O)cc21 | -36.8% (active) |
| Nc1nc(N)c(N=Nc2ccccc2)c(-c2ccccc2)n1 | 8.67% (active) |
| COc1ccc2c(N)ncc(C#Cc3cc(C(=O)Nc4ccc(CN5CCN(C)CC5)c(C(F)(F)F)c4)cnc3C)c2c1 | 46.7% |
| CCCCSC1=C(Cl)CN(c2ccccc2)C1=O | 84.6% |
| CCc1ccccc1-n1[nH]c(C)c(C=N)c1=O | 90.3% |
| COc1cccc(-c2nc3sccn3c2-c2ccnc(NCCNS(=O)(=O)c3cccc(F)c3)c2)c1 | 25.6% |
